Source: PubChem (several laboratories)
Sampled rows, rich in hits. Any-hit rate of the full collection: about 3.4%.
NRP1-CendR mod = modulators of CendR peptide binding to NRP-1, primary screen, biochemical, fluorescence polarization, uHTS; FAM-RPARPAR peptide binding to NRP-1; 360,000 compounds, 0.85% hits; inhibition, % at 25 µM; AID 602438, 2012;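 active means inhibition or corrected inhibition above about 18%, plus a signal ratio from 0.5 to 1.5, limit read from the data, passing the limit was not always enough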
ADAM10 inh = human ADAM10 inhibitors, primary screen, biochemical, QFRET, HTS; Disintegrin and metalloproteinase domain-containing protein 10 (Homo sapiens), O14672; recombinant ADAM10, EDANS/DABCYL FRET peptide cleavage, 3 h; inhibition, % at 7 µM; 370,000 compounds, 0.62% hits;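 active means inhibition above a per-campaign cutoff equal to the mean of compounds falling between control-based bounds plus 3 SD, cut at about 20% in these data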;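 further: 0% = DMSO wells while the 100% control is not disclosed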
ADAM17 inh = ADAM17 inhibitors, primary screen, biochemical, QFRET | Disintegrin and metalloproteinase domain-containing protein 17 (Homo sapiens), P78536 | inhibition, % at 6.95 µM | recombinant ADAM17, EDANS/DABCYL FRET peptide cleavage | 370,000 compounds, 0.83% hits;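 active means inhibition above the mean of compounds lying between control limits plus 3 SD, set per campaign, cut at about 8.5% in these data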;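 further: 0% = DMSO-only wells as the low control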
Target sequence (P78536 215-824 limits assumed): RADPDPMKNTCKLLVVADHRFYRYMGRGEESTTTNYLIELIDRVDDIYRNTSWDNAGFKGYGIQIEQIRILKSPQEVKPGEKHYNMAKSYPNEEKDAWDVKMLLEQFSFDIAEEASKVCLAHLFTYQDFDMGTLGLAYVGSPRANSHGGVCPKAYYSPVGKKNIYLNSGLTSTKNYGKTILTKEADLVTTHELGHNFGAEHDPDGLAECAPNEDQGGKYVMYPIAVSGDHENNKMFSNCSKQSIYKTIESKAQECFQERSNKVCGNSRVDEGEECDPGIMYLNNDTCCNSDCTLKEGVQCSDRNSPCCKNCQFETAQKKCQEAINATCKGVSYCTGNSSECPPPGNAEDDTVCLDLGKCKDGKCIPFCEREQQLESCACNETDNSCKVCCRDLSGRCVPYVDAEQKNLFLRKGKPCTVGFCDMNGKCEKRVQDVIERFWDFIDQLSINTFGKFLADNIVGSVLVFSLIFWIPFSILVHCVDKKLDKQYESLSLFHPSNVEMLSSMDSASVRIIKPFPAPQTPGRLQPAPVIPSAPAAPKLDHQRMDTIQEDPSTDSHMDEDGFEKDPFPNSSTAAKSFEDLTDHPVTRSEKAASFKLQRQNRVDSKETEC
HGIII-sPLA2 inh = human group III sPLA2 inhibitors, primary screen, biochemical, QFRET, BODIPY PC-A2 liposome substrate | QFRET BODIPY PC-A2 liposome hydrolysis, fluorescence | AID 743126, 2013 | Group 3 secretory phospholipase A2 (Homo sapiens), Q9NZ20 | 370,000 compounds, 0.56% hits | inhibition, % at 12.2 µM;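 active means inhibition above mean plus 3 SD of compounds lying within the high and low control bounds, cut at about 19% in these data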;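 further: 0% = median of test compound wells and 100% = no enzyme DMSO wells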
KLK7 zymogen act = proKLK7 zymogen activators, primary screen, biochemical, fluorescence intensity; Kallikrein-7 (Homo sapiens), P49862; activation, % at 7 µM; purified proKLK7, EDANS-DABCYL substrate fluorescence; 100% is mature enzyme control, 0% vehicle; 370,000 compounds, 0.9% hits; AID 652039, 2013;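 active means activation above the mean of all tested compounds plus 3 SD, computed per campaign excluding outliers beyond control limits, cut at about 13% in these data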
ADAM10 ctr = ADAM10 inhibitors, counter-screen for ADAM17 exosite inhibitor project, biochemical, FRET, human ADAM10; shares compounds with ADAM17 inh; recombinant ADAM10, EDANS/DABCYL FRET peptide cleavage, 3 h; inhibition, % at 6.95 µM; 2,900 compounds, 47% hits; AID 743256, 2014;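 active means mean inhibition over the triplicate runs exceeds the activity threshold set in the earlier primary screen, cut at about 20% in these data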;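 further: 0% = DMSO wells and 100% = marimastat wells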
ADAM17 confirm = ADAM17 inhibitors, hit retest, confirmation, biochemical, QFRET peptide cleavage. shares compounds with ADAM17 inh. recombinant ADAM17, EDANS/DABCYL QFRET peptide cleavage. inhibition, % at 6.95 µM. 2,900 compounds, 65% hits;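 active means mean inhibition across replicates above the hit cutoff set in the primary screen, cut at about 8.5% in these data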;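 further: 0% = DMSO wells and 100% = marimastat wells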
* marks the source's active call; other numbers are inactive results.

How did CC(C)CC(=O)NC(=S)NNC(=O)c1ccc([N+](=O)[O-])cc1 do in these assays?
NRP1-CendR mod: -5; ADAM10 inh: -1; ADAM17 inh: 4; HGIII-sPLA2 inh: 19; KLK7 zymogen act: 0

Results for CS(=O)(=O)c1ccc(C(=O)Nc2cccc(-c3nc4ccccc4[nH]3)c2)cc1 ?
NRP1-CendR mod: -8; ADAM10 inh: 6; ADAM17 inh: 9.2*; HGIII-sPLA2 inh: -2; KLK7 zymogen act: 0; ADAM10 ctr: -13; ADAM17 confirm: -2

How did CCCCOCCCNC(=O)C[C@H]1C[C@@]2(C(=O)OC)C(=C[C@H](C(C)C)O[C@@H]2C2CC2)N(Cc2ccccc2)C1=O do in these assays?
ADAM10 inh: -5; ADAM17 inh: -3; HGIII-sPLA2 inh: 0; KLK7 zymogen act: 0

How did CCC(C(=O)Nc1cccc(S(=O)(=O)N(C)c2ccccc2)c1)c1ccccc1 (centres undefined) do in these assays?
NRP1-CendR mod: 10; ADAM10 inh: 18; ADAM17 inh: 9.3*; HGIII-sPLA2 inh: -15; KLK7 zymogen act: 0; ADAM10 ctr: 17; ADAM17 confirm: 8.7*

Results for O=C(CN1c2ccccc2Sc2ccccc21)NNC(=O)Nc1cccc(Cl)c1 ?
NRP1-CendR mod: -2; ADAM10 inh: -2; ADAM17 inh: 8.8*; HGIII-sPLA2 inh: -8; KLK7 zymogen act: -1; ADAM10 ctr: 10; ADAM17 confirm: 8.9*

Results for CCCCN1c2ccccc2N(CCCO)c2cc(C)nnc21 ?
NRP1-CendR mod: 6; ADAM10 inh: 15; ADAM17 inh: 9.8*; HGIII-sPLA2 inh: 11; KLK7 zymogen act: 0; ADAM10 ctr: -8; ADAM17 confirm: 0

Results for Cc1ccc(C(=O)OCC(=O)Nc2cc(C(C)(C)C)no2)c(C)c1 ?
NRP1-CendR mod: 7; ADAM10 inh: 10; ADAM17 inh: 12*; HGIII-sPLA2 inh: -13; KLK7 zymogen act: -1; ADAM10 ctr: 33*; ADAM17 confirm: 17*

How did CC1(C(=O)NCc2cccc(C(F)(F)F)c2)CCN1Cc1ccc(-c2ccccc2)o1 (centres undefined) do in these assays?
NRP1-CendR mod: 13; ADAM10 inh: 13; ADAM17 inh: 13*; HGIII-sPLA2 inh: -10; KLK7 zymogen act: 0; ADAM10 ctr: 16; ADAM17 confirm: 10*

Results for Cc1cccc(NC(=O)Nc2nc3ncccn3c2-c2ccccc2)c1 ?
ADAM10 inh: -155; ADAM17 inh: -35; HGIII-sPLA2 inh: 8; KLK7 zymogen act: 12

Results for Cc1n[nH]c(=S)n1/N=C/c1ccc(OCc2ccc(Cl)cc2Cl)cc1 ?
NRP1-CendR mod: 0; ADAM10 inh: 0; ADAM17 inh: -1; HGIII-sPLA2 inh: 3; KLK7 zymogen act: 0

Results for CN1/C(=C/C=C/c2n(C)c3cc([N+](=O)[O-])c([N+](=O)[O-])cc3[n+]2C)C(C)(C)c2ccccc21 ?
NRP1-CendR mod: -59; ADAM10 inh: -5; ADAM17 inh: 9.9*; HGIII-sPLA2 inh: 48*; KLK7 zymogen act: -1; ADAM10 ctr: 1; ADAM17 confirm: 7

How did CCOC(=O)[C@]12CCCC3=C1N(CCC3)C(=O)[C@@H](CC(=O)N1CCN(C(=O)c3ccco3)CC1)C2 do in these assays?
ADAM10 inh: -23; ADAM17 inh: -12; HGIII-sPLA2 inh: 15; KLK7 zymogen act: 1

What do the screens show for `Cc1ccc(OCCC(=O)OCC(=O)Nc2ccc(C)c(S(=O)(=O)N3CCOCC3)c2)cc1`?
NRP1-CendR mod: 6; ADAM10 inh: 0; ADAM17 inh: 9.1*; HGIII-sPLA2 inh: -18; KLK7 zymogen act: 0; ADAM10 ctr: 10; ADAM17 confirm: 7

How did COc1cccc(C(NC(C)=O)c2nc(-c3ccc4ccccc4c3)cs2)c1 (centres undefined) do in these assays?
NRP1-CendR mod: -8; ADAM10 inh: 13; ADAM17 inh: 12*; HGIII-sPLA2 inh: -38; KLK7 zymogen act: 0; ADAM10 ctr: 18; ADAM17 confirm: 11*

Results for N#CCSc1nnc(COc2ccccc2)n1-c1ccccc1 ?
NRP1-CendR mod: 0; ADAM10 inh: 16; ADAM17 inh: 11*; HGIII-sPLA2 inh: -2; KLK7 zymogen act: 0; ADAM10 ctr: -4; ADAM17 confirm: -2

What do the screens show for `C=CCN1[C@@H](Cc2ccccc2)COc2cc(F)ccc2S1(=O)=O`?
ADAM10 inh: -4; ADAM17 inh: -5; HGIII-sPLA2 inh: 3; KLK7 zymogen act: 0

How did CC(CNc1ccc(Cl)cc1)(CNc1ccc(Cl)cc1)[N+](=O)[O-] do in these assays?
NRP1-CendR mod: 5; ADAM10 inh: 14; ADAM17 inh: 9.9*; HGIII-sPLA2 inh: -4; KLK7 zymogen act: 0; ADAM10 ctr: 25*; ADAM17 confirm: 8

What do the screens show for `COc1ccc(Nc2nc(-c3cccs3)cs2)cc1`?
ADAM10 inh: -4; ADAM17 inh: 0; HGIII-sPLA2 inh: 2; KLK7 zymogen act: 0

How did CC1CCC(NC(=O)c2cnccn2)CC1 (centres undefined) do in these assays?
NRP1-CendR mod: 7; ADAM10 inh: 3; ADAM17 inh: 12*; HGIII-sPLA2 inh: -5; KLK7 zymogen act: 0; ADAM10 ctr: 3; ADAM17 confirm: 2

How did CCOc1cc(C(=O)OCC(=O)Nc2ccc(SC(F)F)cc2)cc(OCC)c1OCC do in these assays?
NRP1-CendR mod: 9; ADAM10 inh: 19; ADAM17 inh: 10*; HGIII-sPLA2 inh: -12; KLK7 zymogen act: 0; ADAM10 ctr: 38*; ADAM17 confirm: 18*
